# Measured values published in PubChem BioAssay (Tox21).
# “And” between values parts separate entries of the source, which are not always exact repeats. Identical values can stand only once. Records with an inconclusive call do not appear. Where a call stands in place of a potency, no number is given. The source made the active and inactive calls. The call rests on the fitted dose curve; in most records, active means well fitted inhibition curve with a large enough effect in the repeat runs; inconclusive means weak or mixed curves; inactive means flat fitted curve, though single readings scatter.
# Molecular target: Voltage-gated inwardly rectifying potassium channel KCNH2 (Homo sapiens) (UniProt Q12809)
# Experiment: Human Ether-a-go-go-Related Gene (hERG) channel small molecule antagonists: fluorescence cell-based qHTS assay (AID 1671200); further: nearly all actives have a fitted effect of over 50% in size
# Details: hERG-U2OS cells, FluxOR thallium flux fluorescence; series mostly up to 76.8 µM; activity change, negative = inhibition: at the top concentration
# Text: National Center for Advancing Translational Sciences [NCATS]
# U.S. Environmental Protection Agency [EPA]
# National Institutes of Environmental Health Sciences [NIEHS]
# National Toxicology Program [NTP]
# U.S. Food and Drug Administration [FDA]
# Mutations in the hERG channel cause Long QT (LQT) syndrome. LQT syndrome is a cardiac disorder which can cause ventricle arrhythmia and sudden death. Additionally, compounds which block the hERG channel can cause acquired LQT syndrome. Several FDA approved drugs have been removed from the market due to their hERG blocking activity. A cell-based hERG channel inhibition assay can be used to screen chemical compounds that inhibit hERG channel. This assay measures hERG channel activity using thallium ions as surrogate ions to measure potassium into the cells.
# Tox21 Assay Protocol Summary:
# hERG-U2OS cells were resuspended in culture medium and dispensed into 1536-well, black wall/clear-bottom plates at 1000cells/well/3uL using a Multidrop Combi dispenser (Thermo Fisher, Waltham, MA). After plates were incubated at 37 C overnight, 3 uL of Loading Buffer provided by FluxOR II Potassium Ion Channel Assay kit (Thermo, Carlsbad, CA) was added to each well. The assay plates were then incubated at room temperature in the dark for 1h. […] After the assay plates were incubated at room temperature for 10 min, 1 uL of Stimulus Buffer provided by FluxOR II Potassium Ion Channel Assay kit was added into each well and fluorescence intensity (480nm excitation/540nm emission) was continuously measured for 2 min at 1 second intervals using a Functional Drug Screening System (FDSS) 7000EX kinetic plate reader (Hamamatsu, Japan).
# Potency means the concentration at half of the fitted maximal effect.
# Chain of Voltage-gated inwardly rectifying potassium channel KCNH2 (Homo sapiens) (Q12809 whole entry, looked up): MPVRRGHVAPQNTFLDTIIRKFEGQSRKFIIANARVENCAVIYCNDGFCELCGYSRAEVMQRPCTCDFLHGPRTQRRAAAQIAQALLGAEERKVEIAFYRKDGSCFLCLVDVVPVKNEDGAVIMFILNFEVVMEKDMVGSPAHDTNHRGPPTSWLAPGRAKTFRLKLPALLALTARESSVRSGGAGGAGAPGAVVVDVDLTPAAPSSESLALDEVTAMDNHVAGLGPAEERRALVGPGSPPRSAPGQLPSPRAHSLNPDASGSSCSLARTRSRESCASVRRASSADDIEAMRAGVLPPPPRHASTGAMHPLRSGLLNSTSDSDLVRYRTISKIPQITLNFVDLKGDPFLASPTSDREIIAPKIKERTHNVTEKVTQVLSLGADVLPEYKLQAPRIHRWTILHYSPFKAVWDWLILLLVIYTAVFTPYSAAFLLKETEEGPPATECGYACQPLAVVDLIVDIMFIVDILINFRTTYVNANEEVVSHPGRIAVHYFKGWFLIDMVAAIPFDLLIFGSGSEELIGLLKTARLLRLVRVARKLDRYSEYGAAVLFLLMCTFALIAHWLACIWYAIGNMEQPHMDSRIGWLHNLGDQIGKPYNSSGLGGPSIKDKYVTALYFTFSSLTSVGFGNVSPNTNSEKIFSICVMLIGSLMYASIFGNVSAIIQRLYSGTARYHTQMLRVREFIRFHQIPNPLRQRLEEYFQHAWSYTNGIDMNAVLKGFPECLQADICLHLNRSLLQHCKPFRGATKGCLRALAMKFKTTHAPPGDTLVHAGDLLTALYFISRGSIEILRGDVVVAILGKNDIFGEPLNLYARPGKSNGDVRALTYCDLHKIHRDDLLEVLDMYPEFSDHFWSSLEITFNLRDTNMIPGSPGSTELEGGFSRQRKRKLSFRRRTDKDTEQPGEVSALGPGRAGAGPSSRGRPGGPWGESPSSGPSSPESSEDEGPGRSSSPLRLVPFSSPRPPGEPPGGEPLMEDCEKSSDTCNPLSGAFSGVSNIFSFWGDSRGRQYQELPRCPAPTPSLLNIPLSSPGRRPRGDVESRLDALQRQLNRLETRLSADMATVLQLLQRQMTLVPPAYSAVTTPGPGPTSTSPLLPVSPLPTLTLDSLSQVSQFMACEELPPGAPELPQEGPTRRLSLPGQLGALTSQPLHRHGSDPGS
SMILES,Potency,"activity change, negative = inhibition"
CCCN1C=CN(C)C1,inactive,–
CC(C)(C)c1cccc(C(C)(C)C)c1O,24 µM (active),–
Cc1cccc(Nc2ccccc2C(=O)O)c1C,–,-3.35% (inactive)
COc1ccc(-c2coc3cc(O)cc(O)c3c2=O)cc1,inactive,–
COC(=O)CC(=O)OC,inactive,–
CC(C)(Oc1ccc(Cl)cc1)C(=O)O,–,2.18% (inactive)
CCCCCCCCCCCCO,inactive,–
CCCCCCC(C)O (stereo not given),inactive,–
Clc1ccc(Sc2cc(Cl)c(Cl)cc2Cl)cc1,inactive,–
C=C1C[C@H]2[C@@H]3C=C(C)C4=CC(=O)CC[C@]4(C)[C@H]3CC[C@]2(C)[C@@]1(OC(C)=O)C(C)=O,inactive,–
CCCCCCCCCCC(CO)CCCCCCCC (stereo not given),inactive,–
COc1cc([C@H]2Oc3cc([C@H]4Oc5cc(O)cc(O)c5C(=O)[C@@H]4O)ccc3O[C@@H]2CO)ccc1O,inactive,–
c1ccc2c(c1)ccc1ncccc12,inactive,–
CC1(C)O[C@@H]2C[C@H]3[C@@H]4C[C@H](F)C5=CC(=O)C=C[C@]5(C)[C@@]4(F)[C@@H](O)C[C@]3(C)[C@]2(C(=O)CO)O1,inactive,–
CCC(=O)O[C@H]1[C@H](O[C@@H]2[C@@H](C)[C@H](O[C@H]3C[C@@](C)(OC)[C@@H](O)[C@H](C)O3)[C@@H](C)C(=O)O[C@H](CC)[C@@](C)(O)[C@H](O)[C@@H](C)C(=O)[C@H](C)C[C@@]2(C)O)O[C@H](C)C[C@@H]1N(C)C,–,-12.8% [at 35.3 µM] (inactive)
CN(C)C,inactive,–
CC1=CC(C)(C)Nc2ccccc21,inactive,–
CN(C)/N=N/c1nc[nH]c1C(N)=O,inactive,–
CN(Cc1cnc2nc(N)nc(N)c2n1)c1ccc(C(=O)N[C@@H](CCC(=O)O)C(=O)O)cc1,inactive,–
CC(C)=CCO,inactive,–

SMILES,Potency,"activity change, negative = inhibition"
CC(=O)Oc1c(C)c(C)c2c(c1C)CC[C@@](C)(CCC[C@H](C)CCC[C@H](C)CCCC(C)C)O2,inactive,–
O=C1CCc2ccccc2O1,inactive,–
OCCNCCO,inactive,–
O=C1OC2(c3ccccc31)c1cc(I)c(O)c(I)c1Oc1c2cc(I)c(O)c1I,inactive,–
COc1ccc(C(=O)c2ccccc2O)c(O)c1,inactive,–
CCC(Cc1c(I)cc(I)c(N)c1I)C(=O)O (stereo not given),inactive,–
[O-]/[N+](=N\O)c1ccccc1,inactive,–
CCCCCCCCCCCCCO,inactive,–
O=Cc1ccccc1C=O,inactive,–
C=CN1CCCC1=O,inactive,–
C=CC(=O)OCCCC,inactive,–
OC[C@@H](O)[C@@H](O[C@@H]1O[C@H](CO)[C@H](O)[C@H](O)[C@H]1O)[C@H](O)[C@@H](O)CO,inactive,–
CCOC(=O)C(C)Oc1ccc(Oc2cnc3cc(Cl)ccc3n2)cc1 (stereo not given),15.9 µM (active) and 18.3 µM (active),–
CC(=O)[C@@]1(O)CC[C@H]2[C@@H]3C[C@H](C)C4=CC(=O)C=C[C@]4(C)[C@@]3(F)[C@@H](O)C[C@@]21C,inactive,–
Cc1ccc(N)c([N+](=O)[O-])c1,inactive,–
CC(=O)[C@H]1CC[C@H]2[C@@H]3CC=C4C[C@@H](O)CC[C@]4(C)[C@H]3CC[C@]12C,inactive,–
c1ccc2ncccc2c1,inactive,–
C=CC(C)(O)CCC=C(C)C (stereo not given),inactive,–
Nc1ccc2c(O)cc(S(=O)(=O)O)cc2c1,inactive,–
Cc1ccc([N+](=O)[O-])c(C)c1,inactive,–
